Activity calls are given as the source filed them.

For 16 compounds, composite z-score and z-score results are on record in PubChem BioAssay.

Experiment [1] is described as follows: binders of probe aFSTL3 on microarray, primary screen, stem cell growth factor project, biochemical, small-molecule microarray, fluorescence 635/667 (AID 1064).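 Further: measures binding of the biotinylated anti-FSTL3 antibody to printed compounds.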 Particulars: higher = more signal.
Experiment [2] is described as follows: binders from COS7 lysate, DM2A8 probe, primary screen, torsin A project, cell lysate, small-molecule microarray, fluorescence 635/667 (AID 1065). Particulars: higher = more signal, COS7 lysate expressing mutant human TOR1A.
A short description of experiment [3]: binders of probe aFGF2 on microarray, primary screen, stem cell growth factor project, biochemical, small-molecule microarray, fluorescence 635/667 (AID 1067).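 Further: measures binding of biotinylated aFGF2 protein to printed compounds on slides; z-score merges feature fluorescence and signal-to-noise across triplicate slides.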 Particulars: higher = more signal.
A short description of experiment [4]: binders of probe aFGF10 on microarray, primary screen, stem cell growth factor project, biochemical, small-molecule microarray, fluorescence 635/667 (AID 1071).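 Further: score merges 667 nm spot intensity and signal to noise from triplicate slides.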 Particulars: higher = more signal.
The target of experiment [5] is Neurogenic locus notch homolog protein 2 (Homo sapiens) (UniProt Q04721). As to the kind of experiment: Notch2 binders on small-molecule microarrays, primary screen, biochemical, small-molecule microarray, 635 nm fluorescence, stem cell growth factors (AID 1073). Particulars: Notch2 binding, higher = more signal.
Neurogenic locus notch homolog protein 2 (Homo sapiens), sequence (Q04721 whole entry, looked up, canonical isoform): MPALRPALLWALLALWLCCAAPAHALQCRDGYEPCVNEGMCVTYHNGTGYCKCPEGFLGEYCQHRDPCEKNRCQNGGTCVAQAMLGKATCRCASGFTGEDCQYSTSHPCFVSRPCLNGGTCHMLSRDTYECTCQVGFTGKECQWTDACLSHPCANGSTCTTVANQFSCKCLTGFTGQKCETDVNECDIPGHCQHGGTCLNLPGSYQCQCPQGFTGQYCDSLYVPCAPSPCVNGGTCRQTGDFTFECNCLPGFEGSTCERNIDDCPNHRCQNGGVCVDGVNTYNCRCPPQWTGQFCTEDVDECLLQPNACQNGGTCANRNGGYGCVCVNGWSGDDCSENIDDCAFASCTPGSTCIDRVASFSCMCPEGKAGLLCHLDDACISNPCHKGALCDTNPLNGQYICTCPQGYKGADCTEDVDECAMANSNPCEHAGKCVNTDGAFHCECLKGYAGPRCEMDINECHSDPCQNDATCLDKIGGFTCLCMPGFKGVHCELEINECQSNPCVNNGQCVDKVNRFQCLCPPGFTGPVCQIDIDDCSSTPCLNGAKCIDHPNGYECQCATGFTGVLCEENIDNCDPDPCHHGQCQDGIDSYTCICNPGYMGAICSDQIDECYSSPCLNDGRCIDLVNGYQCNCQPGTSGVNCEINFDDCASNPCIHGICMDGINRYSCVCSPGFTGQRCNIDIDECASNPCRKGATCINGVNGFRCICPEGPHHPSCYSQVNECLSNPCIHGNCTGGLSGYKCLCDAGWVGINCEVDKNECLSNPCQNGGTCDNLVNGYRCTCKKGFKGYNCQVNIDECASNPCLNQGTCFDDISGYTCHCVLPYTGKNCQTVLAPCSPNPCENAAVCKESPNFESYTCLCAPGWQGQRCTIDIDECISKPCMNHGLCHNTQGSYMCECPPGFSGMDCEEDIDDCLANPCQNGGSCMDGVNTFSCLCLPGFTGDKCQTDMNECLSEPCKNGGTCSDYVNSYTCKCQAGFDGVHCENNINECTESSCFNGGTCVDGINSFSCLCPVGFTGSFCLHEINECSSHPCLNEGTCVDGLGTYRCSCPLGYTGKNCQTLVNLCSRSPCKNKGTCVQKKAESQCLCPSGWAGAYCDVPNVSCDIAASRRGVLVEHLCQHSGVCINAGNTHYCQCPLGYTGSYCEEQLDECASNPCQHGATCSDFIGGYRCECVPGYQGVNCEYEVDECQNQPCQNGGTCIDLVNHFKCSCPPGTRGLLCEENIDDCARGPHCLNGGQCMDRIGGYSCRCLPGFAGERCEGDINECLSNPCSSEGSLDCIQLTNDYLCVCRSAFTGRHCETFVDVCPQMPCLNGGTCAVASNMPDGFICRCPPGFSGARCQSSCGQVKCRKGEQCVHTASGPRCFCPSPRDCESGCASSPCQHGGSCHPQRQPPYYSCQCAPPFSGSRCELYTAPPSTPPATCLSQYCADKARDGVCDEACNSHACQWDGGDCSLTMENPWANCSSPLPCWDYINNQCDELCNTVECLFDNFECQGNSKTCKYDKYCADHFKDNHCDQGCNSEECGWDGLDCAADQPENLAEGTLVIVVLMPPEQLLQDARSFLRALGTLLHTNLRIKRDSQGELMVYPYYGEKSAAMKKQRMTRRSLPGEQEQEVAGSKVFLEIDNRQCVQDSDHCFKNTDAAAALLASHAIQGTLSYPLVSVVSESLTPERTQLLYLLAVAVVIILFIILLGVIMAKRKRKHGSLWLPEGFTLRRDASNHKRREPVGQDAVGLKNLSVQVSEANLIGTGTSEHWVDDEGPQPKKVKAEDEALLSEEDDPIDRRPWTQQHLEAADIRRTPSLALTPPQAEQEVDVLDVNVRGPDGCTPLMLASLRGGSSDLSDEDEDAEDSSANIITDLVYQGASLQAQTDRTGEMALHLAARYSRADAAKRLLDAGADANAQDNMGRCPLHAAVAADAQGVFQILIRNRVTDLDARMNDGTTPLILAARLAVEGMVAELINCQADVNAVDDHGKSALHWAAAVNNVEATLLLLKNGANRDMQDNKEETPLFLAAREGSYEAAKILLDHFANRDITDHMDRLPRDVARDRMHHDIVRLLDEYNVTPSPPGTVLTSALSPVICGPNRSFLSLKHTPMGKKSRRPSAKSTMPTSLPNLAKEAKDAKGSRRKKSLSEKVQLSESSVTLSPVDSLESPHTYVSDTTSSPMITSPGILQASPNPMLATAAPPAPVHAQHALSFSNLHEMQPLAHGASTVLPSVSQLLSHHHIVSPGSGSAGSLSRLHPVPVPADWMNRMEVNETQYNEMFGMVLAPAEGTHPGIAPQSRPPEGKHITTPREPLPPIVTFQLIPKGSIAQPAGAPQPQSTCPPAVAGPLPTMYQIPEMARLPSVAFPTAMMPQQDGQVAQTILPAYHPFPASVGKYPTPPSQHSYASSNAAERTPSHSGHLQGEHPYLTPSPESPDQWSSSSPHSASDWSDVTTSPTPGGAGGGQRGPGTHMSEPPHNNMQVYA
Experiment [6] deals with Pro-neuregulin-1, membrane-bound isoform (Homo sapiens) (UniProt Q02297). As to the kind of experiment: NRG1 binders on small-molecule microarrays, primary screen, psychiatric disease protein project, biochemical, small-molecule microarray, fluorescence 635/667 (AID 1075).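 Further: score combines 667 nm spot fluorescence with signal to noise.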 Particulars: NRG1 binding, 635 nm fluorescence, higher = more signal.
Pro-neuregulin-1, membrane-bound isoform (Homo sapiens), sequence (Q02297 whole entry, looked up, the tested form may be a part, canonical isoform): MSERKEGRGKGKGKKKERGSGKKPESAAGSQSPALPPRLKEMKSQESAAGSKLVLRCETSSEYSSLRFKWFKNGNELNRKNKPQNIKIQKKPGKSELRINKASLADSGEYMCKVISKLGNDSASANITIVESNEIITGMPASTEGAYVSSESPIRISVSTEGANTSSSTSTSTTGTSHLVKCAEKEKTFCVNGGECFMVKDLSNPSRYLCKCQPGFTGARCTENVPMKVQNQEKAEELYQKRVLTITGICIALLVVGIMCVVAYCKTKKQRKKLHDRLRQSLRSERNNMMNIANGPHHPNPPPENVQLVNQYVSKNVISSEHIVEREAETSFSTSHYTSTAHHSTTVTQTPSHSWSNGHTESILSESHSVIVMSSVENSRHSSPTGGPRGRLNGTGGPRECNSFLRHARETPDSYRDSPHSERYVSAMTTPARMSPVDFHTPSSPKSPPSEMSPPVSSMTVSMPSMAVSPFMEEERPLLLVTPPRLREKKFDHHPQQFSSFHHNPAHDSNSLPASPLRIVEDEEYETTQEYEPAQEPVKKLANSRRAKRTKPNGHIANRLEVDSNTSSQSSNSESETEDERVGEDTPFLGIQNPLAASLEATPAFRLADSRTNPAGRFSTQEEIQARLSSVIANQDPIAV
The subject of experiment [7] is Neuregulin-1 EGF-like domain. As to the kind of experiment: binders of neuregulin-1 EGF-like domain, primary screen, biochemical, small-molecule microarray, 635 nm fluorescence (AID 1081).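 Further: binding of the protein to compounds printed on small-molecule microarray slides.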 Particulars: small-molecule microarray binding, higher = more signal.
Experiment [8] can be described thus: FRG1 promoter luciferase signal modulators, primary screen, FRG1 inhibition for FSHD, cell-based, C2C12 myotubes, firefly/Renilla luciferase, luminescence (AID 1084). Particulars: higher = more signal, called active from +8 up or from −8 down.
Experiment [9] can be described thus: binders of probe aFST on microarray, primary screen, stem cell growth factor project, biochemical, small-molecule microarray, fluorescence 635/667 (AID 1086).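 Further: score merges 667 nm fluorescence with signal-to-noise of each printed compound spot.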 Particulars: higher = more signal.
Experiment [10] is described as follows: binders of probe aHhip on microarray, primary screen, stem cell growth factor project, biochemical, small-molecule microarray, fluorescence 635/667 (AID 1087).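 Further: score merges spot fluorescence at 667nm with spot signal to noise ratio.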 Particulars: higher = more signal.

As to `CC(C)c1ccc(NN2C(C(O)C3=C[C@H]4C[C@@H](C3)C4(C)C)C=CC3C(=O)N(c4ccccc4)C(=O)C32)cc1` (stereo not given in full), the composite z-score came out at 0.481 in experiment [1]; 0.357 in experiment [2]; 0.0301 in experiment [3]; 0.605 in experiment [4]; 1.16 in experiment [5]; 1.74 in [6]. For the same compound, the composite z-score in experiment [7] is 0.885; in [9], 0.907; in [10], -0.302. Also, the z-score in experiment [8] is -1.01 (inactive).
As to `O=C1O[C@H](c2ccccc2)[C@H](c2ccccc2)N2[C@H]1[C@@H](C(=O)Nc1nc3ccccc3s1)[C@]1(C(=O)Nc3ccccc31)[C@H]2c1ccccc1OCCO`, the composite z-score in [1] was -0.249; in [2] it was -0.0611; in [3] it was 0.0084; in experiment [4], 0.12; in [5], 1.15; in experiment [6], 1.42. In addition, the composite z-score in [7] was 1.02; in [9], -0.0275; in experiment [10], -0.0994. In addition, the z-score in experiment [8] was 1.62 (inactive).
Turning to `Cc1ccc(S[C@]2(C(=O)NCCN3CCOCC3)CC(=O)N(C(C)C)[C@@H]2c2ccc(CO)cc2I)cc1`, the composite z-score in experiment [1] was 1.15; in [2] it was -0.158; in [3], -0.0805; in experiment [4], -0.11; in experiment [5], -0.521; in experiment [6], 1.69. The composite z-score in experiment [7] is 1.35; in experiment [9], 0.153; in experiment [10] it was -0.166. Besides, the z-score in [8] was -0.977 (inactive).
`CC(C)N1CC=CC23O[C@@H]4/C=C\CCCOC(=O)C4[C@H]2C(=O)N(C(C)CO)[C@@H]3C1=O` (stereo not given in full): the composite z-score in experiment [1] was -0.396; in experiment [2] it was -0.237; in [3], -0.201; in experiment [4], -0.789; in experiment [5], -0.911; in [6], 0.383. Besides, the composite z-score is 0.522 in experiment [7], -0.588 in experiment [9] and -0.303 in [10]. The z-score in experiment [8] was -0.798 (inactive).
As to `COCCOC(=O)N1C(=O)[C@@]2(c3cc(C#CCCO)ccc31)[C@H](c1ccc(O)cc1)N1[C@H](c3ccccc3)[C@H](c3ccccc3)OC(=O)[C@H]1[C@@H]2C(=O)NC[C@H](O)c1ccccc1`, the composite z-score is -0.0825 in [1]; 0.332 in [2]; -0.0271 in [3]; 0.589 in experiment [4]; 0.163 in [5]; 1.25 in [6]. Besides, the composite z-score in experiment [7] is 1.29; in [9], 0.0962; in experiment [10] it was -0.0645. Moreover, the z-score in [8] was -1.69 (inactive).
Consider `O=C1NC(=O)C2C1C=CC(C(O)C1CCCCC1)N2Nc1ccccn1` (stereo not given), for which the composite z-score was -0.236 in experiment [1]; 0.0046 in experiment [2]; -0.0524 in experiment [3]; 0.235 in [4]; 0.629 in [5]; 1.37 in [6]. Also, the figures for the composite z-score in experiment [7], in experiment [9] and in experiment [10] were 1.32, 0.265 and -0.374, respectively. The z-score in experiment [8] is 1.64 (inactive).
Take `COc1cccc(C)c1NC(=O)O[C@H]1[C@H](OC(=O)Nc2ccc3c(c2)OCO3)[C@H](OC(=O)Nc2ccc3c(c2)OCO3)[C@@H](OC)O[C@@H]1CO`: the composite z-score amounted to 0.394 in experiment [1]; 0.439 in experiment [2]; 0.06 in experiment [3]; 0.867 in [4]; 1.25 in experiment [5]; 1.13 in [6]. For the same compound, the composite z-score in experiment [7] turned out to be 1.35; in [9], 1.05; in experiment [10], 0.12. For the same compound, the z-score in experiment [8] was 3.61 (inactive).
As for `COC(=O)[C@@]1(Cc2ccc(F)cc2)[C@H]2c3cc(C(=O)N4CCCC4)n(Cc4ccc(C(F)(F)F)nc4)c3C[C@H]2CN1C(=O)c1ccccc1`, the composite z-score in experiment [1] is 0.581; in experiment [2], -0.0219; in [3] it was 0.16; in experiment [4], 0.0812; in [5], 1.74; in experiment [6] it was 2.1. Moreover, the composite z-score in [7] is 0.92; in experiment [9], 2.25; in experiment [10], -0.0799. Also, the z-score in [8] was 2 (inactive).
On to `COC(=O)[C@]1(Cc2ccccc2CN=[N+]=[N-])N=C(c2ccc(OCCCO)cc2)O[C@@H]1c1ccccc1N=[N+]=[N-]`, for which the composite z-score in experiment [1] is 0.0455; in experiment [2], 0.157; in experiment [3], -0.0465; in experiment [4], -0.223; in experiment [5], -0.206; in experiment [6], 0.829. Besides, the composite z-score is 1.18 in experiment [7], 0.163 in [9] and -0.266 in experiment [10]. For the same compound, the z-score in experiment [8] was 3.39 (inactive).
Take `COCCCNC(=O)[C@@]1(Cc2ccccc2I)c2ccccc2C(=O)N(Cc2ccccc2OC)[C@H]1c1ccc(CO)cc1`: the composite z-score is 0.841 in [1]; 0.32 in [2]; 0.096 in experiment [3]; 0.655 in [4]; -1.09 in experiment [5]; 1.3 in experiment [6]. Besides, the results for the composite z-score in experiment [7], in [9] and in experiment [10] were 1.3, -0.523 and -0.195, respectively. In addition, the z-score in experiment [8] was -2.86 (inactive).
As to `COc1cccc(C)c1NC(=O)O[C@H]1[C@H](OC(=O)Nc2ccccc2-c2ccccc2)[C@@H](OC(=O)Nc2ccccc2-c2ccccc2)[C@@H](OC)O[C@@H]1CO`, the composite z-score in [1] is -0.182; in experiment [2], 0.968; in experiment [3], 0.141; in experiment [4], 1.17; in [5], 1.61; in experiment [6], 1.74. The composite z-score in [7] was 1.38; in experiment [9], 1.64; in [10], 0.053. Also, the z-score in experiment [8] is 0.945 (inactive).
Take `CCCCN1CC=CC23O[C@@H]4/C=C\CCCOC(=O)C4[C@H]2C(=O)N(CCCCCCO)[C@@H]3C1=O` (stereo not given in full): the composite z-score is 0.179 in [1]; -0.619 in experiment [2]; -0.144 in [3]; -0.785 in [4]; -0.868 in experiment [5]; 2.04 in experiment [6]. The figures for the composite z-score in experiment [7], in experiment [9] and in [10] were 1.15, -1.09 and -0.0994, respectively. For the same compound, the z-score in [8] was -1.38 (inactive).
As for `COC(=O)[C@@]1(Cc2ccc(OC)cc2)[C@H]2c3cc(C(=O)N(C)C)n(Cc4c(CO)[nH]cc(C)c4=O)c3C[C@H]2CN1C(=O)c1ccccc1`, the composite z-score was 0.466 in experiment [1]; 0.249 in experiment [2]; -0.015 in experiment [3]; -0.112 in experiment [4]; 1.56 in [5]; 2.09 in experiment [6]. The composite z-score in experiment [7] was determined as 1.37; in experiment [9] it was 1.47; in [10], 1.81. Moreover, the z-score in [8] is 2.07 (inactive).
Regarding `COC(=O)C(CC#Cc1ccc2c(c1)[C@]1(C(=O)N2)[C@H](C(N)=O)[C@H]2C(=O)O[C@H](c3ccccc3)[C@H](c3ccccc3)N2[C@@H]1c1ccccc1OCCO)C(=O)OC`, the composite z-score is 0.29 in experiment [1]; 1.81 in experiment [2]; -0.0122 in experiment [3]; 0.765 in experiment [4]; -0.21 in experiment [5]; 1.67 in [6]. Also, the composite z-score in [7] is 1.4; in [9] it was -0.275; in [10] it was -0.0994. For the same compound, in [8], the z-score is 1.69 (inactive).
Take `O=C1O[C@H](c2ccccc2)[C@H](c2ccccc2)N2[C@H]1[C@@H](C(=O)O)[C@]1(C(=O)Nc3ccc(C#CC4(O)CCCCCC4)cc31)[C@H]2c1ccccc1OCCO`: the composite z-score in experiment [1] was -0.304; in experiment [2] it was 1.43; in [3], 0.0322; in experiment [4], 0.85; in [5] it was 1.11; in experiment [6] it was 0.278. The composite z-score amounted to 1.19 in experiment [7], 0.39 in experiment [9] and 0.781 in experiment [10]. Further, the z-score in experiment [8] was -0.283 (inactive).
As to `C=CCNC(=O)[C@H]1[C@@H]2C(=O)O[C@@H](c3ccccc3)[C@@H](c3ccccc3)N2[C@@H](c2ccc(OCCO)cc2)[C@]12C(=O)N(C(=O)OCCOC)c1ccc(C#CCNC(N)=O)cc12`, the composite z-score is 0.141 in experiment [1]; 0.275 in [2]; -0.399 in experiment [3]; 0.474 in experiment [4]; 1.41 in experiment [5]; 0.491 in [6]. The composite z-score in experiment [7] was 0.778; in [9] it was 0.942; in experiment [10], -0.246. Further, the z-score in [8] was -0.988 (inactive).
